Results published in PubChem BioAssay AID1508600 (Functional Genomics Laboratory (NCATS/FGL), 2020).
The campaign covered roughly 53,000 sequences. About 3,700 (7%) were called active. This is one part of a sample in which actives are shown more often than they occur.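 Rule for the calls: active = gene knockdowns whose robust z-score for IL-1 alpha signal is at least 2 or at most -2, so actives lie on both sides; inactive = the rest.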

Assay: Components of the Cytosolic LPS Sensing Pathway: Gene Identification via Genome-wide siRNA Screen;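 note: robust z of the log signal after scaling to non-targeting control siRNA wells of the plate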
Settings: RAW264.7 macrophages, IL-1a HTRF, actives lie on both sides, screened at 100 nM (by protocol), cells primed 5 h with Pam3CSK4 first
Outline: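 Read-out: IL-1a HTRF on supernatant, divided by plate negative-control median ×100, log-transformed and converted to robust z-score. Cells were RAW264.7 given 100 nM siRNA, Pam3CSK4-primed 5 hours, then LipidA-transfected 24 hour.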

z-score, inactive:
GUCAAAGAGUUUCAGCAUCTT against Foxl1 0.664, GGCCUGACUUUUUGUCUUATT against Klhl15 1.09, CCAGACUCCUCUUAGAAGGTT against Ankrd34c 0.73, CCAGCUUCAUGCGUUUAAATT against Stx16 1.4, CCAAGGGUCACCUAUUUUUTT against Kcna5 1.97, GGUUGACGAAAUGACUAUATT against Adh4 -0.105, GGACUUUAAUCACAGACAATT against Fem1b -1.73, GGCUCAGAUCUUUGACUACTT against Pnp -0.232, GGUUCUAUCUACCUACAGGTT against Igfn1 1.78, GGAGAUCCUUCAUUACCUGTT against Psap -1.34, CCAAGUUCACAAUUGUUCUTT against Gimap8 -0.263, GGAUUUUUGCACUCAGUAATT against Olfr1256 1.26, GCUUUAGGAAAUUUUGUGUTT against Ska3 -1.05, GGUGUACAACUCCUAUAGGTT against P2ry13 0.24, CCGUAUUUGGACUGAGCAATT against Chic2 0.63, GGAGCUAGAACUCAAUGAATT against Lingo1 0.65, GAGAGAGACAAUCCUGAAGTT against Klra22 -0.0539, GCAGCUAACUCCAAGUCAGTT against Tfam -1.42, GGUCUACGUAGAGGAGCUGTT against Mrpl28 1.04, GGAUCUAAGCCUGUUGUGATT against Zfp647 -0.82, GCUACAUCGCUCUUAUAGCTT against Foxl1 0.0236, CCUCAAAUGGCCACACACUTT against Kcnj11 -1.27, GGAGUUAUUAACUGAAGAGTT against Cyp2c55 0.0702, CCCUCAAUGGCCUCAAACUTT against Elavl3 -1.29, GGAAACCUGGAAACAGUUUTT against Apol7c 0.377, GGAUGCUGAAGUGAAGGACTT against Myt1 -0.157, CGACAACCACUUCAACUAUTT against Chn2 1.34, GGAAUCAUCUUUGUGGAGATT against Nudt22 -0.733, GGAAGCUGCACGGCAACUUTT against Btn2a2 -0.132, GCAUAAACUUUAGGCAUGGTT against Alg13 -0.123, GGGUAUUUUGACAAUUUGGTT against Lrig3 -0.576, GGGAGGAACAUCACCUCAGTT against Vmn2r123 0.327, GGAUGCAGAAGCAACUUAATT against AA986860 1.91, GGAGAAUCCUGUUUUUUGUTT against Elp4 0.43, GGAAUUAAAGAGGAACUCCTT against Adamts20 0.172, GGACCAGCACAUGUGGAUUTT against Olfr547 0.31, CCUUGAUUGAGCCUGACUUTT against Hook2 0.543, CCUAGACAUCAGUAAUGCGTT against Zbtb17 -0.43, GGAGUUGAGCAAGACCAAGTT against Ccdc102a 0.628, GCAGUUGCGUUCUAUUGAATT against Ccdc86 0.179, GCUGUUUUAGUAGAGGUAATT against Tsfm -0.708, CCGUGUCAUUUGGAGAGCUTT against Ndufaf5 -0.248, GGAUAUGUCAGCAUAUGUGTT against Yeats4 -0.583, CCAUCAAGAUCUCUCAGUATT against A630091E08Rik -1.25, GGGAUUGUAACAGCAUCCCTT against Epha6 0.594, GGUUCUGGACUUCAUCCUCTT against Ocstamp 1.42, GGAGAAGGUUUUGAUGUGGTT against Drg1 -1.31, CCUUCUAAACACUUGACUUTT against Ugt2b5 0.106, GGAAAUGAAUGGAAAUAGUTT against Ino80c -0.192, GGAGUGACAAAAGAAAUAATT against Nudt12 0.489, CGAAACACCAGAUGUAUUCTT against Gck -0.551, GGAGUUUGACUCAAUAUCATT against Napb 1.24, GGAGCUCAAGAGCUGGGUUTT against Tor2a -1.1, UGCAUGGACUUACGAAAGATT against Tas2r115 0.454, GGCCUACGACAAAUCCAAATT against Csrp2 1.14, GGAAUUCUGACGUGAAGAATT against Olfr13 -0.987, GGCUCUGGAAAAGAACAACTT against Sds 1.52, GGAGAACGUGGUACAAAGUTT against Sncg -1.27, GGAAGUUUUGGCUUAGGCATT against Tmco5b 1.58, GGCCAUAAACAACCAUUUATT against Ppp1r1b 0.747, CCAUACCGAUCAAAUUCCCTT against Pfn2 -0.596, GGGACGUGCAAUUGUCUGATT against Mfsd6 0.0857, CCACAAUUACCCAGUAUGATT against Olfr498 -0.939, GGUACUUUCCUUUCGAUGCTT against Skint10 -0.524, GGAUGUUGGCAGCCGAACATT against St3gal2 -0.684, GGGAAGCAGAAAUGAGAAATT against Pdcd5 0.135, CCUACUCGUGUCGUGAUAATT against Rxrb -0.841, CCAUAUCGAGUACCUCCAATT against Rtn4rl1 -0.522, GGGUGCCUAGCAGAUGAACTT against Sp110 -0.912, GGGCAAGUAUGGGCAGUUCTT against Ppp1ca 0.0965, GGACAUUUCACAAGUCAAATT against Eloc 1.81, GGCUUCCAGUAAUGACAAUTT against Vwc2l -1.67, GGUAUUUUUGCAUUUGUCCTT against Pip4p2 1.32, GAAGAAGGAAAAAAACCCATT against Sec61b -1.19, GCAUUCAUCAAAUUUACAGTT against Prrg4 -0.67, GGAAAUGUUUCUGUUCAUUTT against Nipsnap3b 0.295, GGACUUCUUAAUGUUUUACTT against Phf11a 0.398, GGACCUCACAGAUUAUGGGTT against Ebi3 0.693, GGUUGGAUACUCGUCUUCATT against Olfr421-ps1 1.16, GCUUGUUCGGGAAUCUUAUTT against Olfr292 0.116, GGGCACUCAAGUGUAUGUCTT against Hpx 0.224, GCACAUCGAAAAUGCCCUGTT against Cpt1c -0.154, GGAGGAGAGGAGAAUAGCATT against Atp5k -0.586, CCUCUGUUAUGGUAAUUCUTT against Olfr1323 -0.371, GAGAUGGAAAGUGGUUUCUTT against Olfr1226 0.543

z-score, active:
GCAUUUUGUGGAAAAGGCUTT against Olfr582 -2.19, GGCCAGAAGAUUCCUAAAGTT against Gulp1 3.38, GCCAGACAAGCCUCAUUGATT against Ncapd2 -2.2, CGUGUAUCGUUGUCUGAAUTT against Donson 2.75, GGACGUGUACAUUGUCAAGTT against Unc5a 2.07, CGAGGAGCCUGAAAUAUGGTT against Exosc2 -2.42, GGCACACAGUUUUGUACAUTT against Nfat5 2.25, GCAACUGGCUGAACUCUCATT against Gsdmc2 3.91, GGUGACCAGCUCCAUUUCUTT against Ccn5 2.61, CGCUUUAUUAGAUGGGCUATT against Dlx5 -2.27, GCAGCAGUAAUGAUGGAUCTT against Ncoa3 2.47, GGUGCAAUCAAAUGGAAUUTT against Nrf1 3.75, GCCUCAUCGUUGCUGACUATT against Pde3b -2.04, GCCGAGAGGGAUGUGUAUATT against Psmb1 -2.54, GGAAAAAGAGGAUGAGUGCTT against Gm4861 2.01, GCAAGUUCGAAUCCUCCGUTT against Dach2 4.72, GGAUGUGGAGCAAGUGAAGTT against Stx1b -2.05, GGGCUGUGAACACAAGUGUTT against Megf6 2.02, GGCACAUUGCUGAAGCCCATT against Aldoa -2.42, GGCAUUCGAAGGGACAGAUTT against Arg2 -2.06, GGAAGAGUGACCUUAAGUCTT against Arhgap30 2.29, GUAAGUUGUUUGAGGAAAGTT against Defb3 2.08, GGUUGUUGUGACCUUCCUGTT against Bod1 -2.65
